Screens from PubChem.
POLH inh: DNA polymerase eta (human) inhibition. Potency, µM (top dose mostly 114 µM), hits mostly inhibitors. Q9Y253. AID 588591. recombinant Pol eta, fluorescent DNA replication assay. 390,000 compounds, 1.2% hits
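Pol eta (10 nM) was preincubated with compounds for 15 min at room temperature, after which fluorescent replication substrate (50 nM final) was added to start the reaction. Fluorescence was read kinetically at 0 and 10 min.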
Pol beta inh: blocks human DNA polymerase beta activity. P06746. Pol beta primer extension/strand displacement, fluorescence kinetic. Potency, µM (top dose mostly 114 µM), usual class: inhibitors. 340,000 compounds, 1.3% hits. AID 485314
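Values derive from four-parameter Hill fits of normalized kinetic data: reads at 0 and 10 min following addition of 50 nM substrate to 10 nM Pol beta preincubated 15 min with compound.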
12-LOX inh: inhibitors of human 12S-lipoxygenase ALOX12 | P18054 | purified 12hLO, xylenol orange hydroperoxide absorbance | Potency, µM (highest dose often 108 µM), hits mostly inhibitors | 580,000 compounds, 1.1% hits | AID 1671190
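Purified human 12hLO (150 nM final) in 25 mM Hepes, 0.01% Triton X-100, pH 7.0 was preincubated 15 min at room temperature with compound. Then 40 uM arachidonic acid was added, 30 min. Hydroperoxide was read by Fe-XO absorbance ratio 573/405 nm.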
PI5P4K alpha inh: blocks human PI5P4K alpha kinase activity. PI5P4Kalpha enzyme, ADP-Glo luminescence, 60 min; stronger effect = lower value. max response, %. 330,000 compounds, 1.2% hits. AID 652105; active means max response of -50% or lower; inconclusive means between -30% and -50%; inactive means -30% or higher; further: value at the top dose of about 77 µM
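Reactions run in 0.038 M HEPES pH 7.4, 0.28 mM EGTA, 0.1% CHAPS and 5% DMSO, with PI5P4Kalpha, substrate, compound and 5 microM ATP final, one hour at room temperature. Readout is ADP-Glo luminescence.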
Pol iota inh: inhibitors of human DNA polymerase iota; Q9UNA4; Pol iota fluorescent replication assay, 10 min; Potency, µM (titrated, usually from 115 µM), actives largely listed as inhibitors; 390,000 compounds, 1% hits; AID 588590
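Pol iota at 10 nM preincubated 15 min with compounds at room temperature; reaction started with fluorescent substrate, 50 nM final. Fluorescence read kinetically at 0 and 10 min; buffer-only wells as negative control.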
Pol kappa inh: blocks human DNA polymerase kappa activity | Potency, µM (highest dose often 107 µM), actives largely listed as inhibitors | AID 588579 | 400,000 compounds, 0.53% hits | purified Pol kappa, fluorescent DNA synthesis assay, 10 min | Q9UBT6
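Kinetic fluorescence readout at 0 and 10 min followed reaction start with substrate at 50 nM final. Beforehand, enzyme (10 nM Pol kappa) stood 15 min with compound at room temperature; buffer-only wells were negative controls.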
Hits are given with their value; – = inactive; ? = inconclusive; · = not tested or not shown; [ ] = dose if it differs, or a comment. Most compounds without a hit are left out; they make up all but 2.9% or so of the library. Unless noted, the call rests on the fitted dose curve; in most records, active means well fitted inhibition curve with a large enough effect; inconclusive means small, poorly fitted or top-dose-only effect, or another doubt; inactive means no such curve, though single readings can be large or run the other way.

SMILES	POLH inh	Pol beta inh	12-LOX inh	PI5P4K alpha inh	Pol iota inh	Pol kappa inh
Cc1ccc(Sc2nc(C)cs2)cc1	·	·	–	·	·	·
O=C(N/N=C/c1coc2ccc(Cl)cc2c1=O)c1cc(O)cc(O)c1	–	–	44.7µM	?	–	–
O=C(c1ccccc1)N1CCC2(C1)C(=O)N(CCc1ccccc1)c1ccccc12 (centres undefined)	·	·	–	·	·	·
Cc1cc(=O)c(C(=O)N[C@@H](C(=O)N[C@@H]2C(=O)N3C(C(=O)O)=C(CSc4nnnn4C)CS[C@H]23)c2ccc(O)cc2)c[nH]1	·	·	·	·	·	–[19.4 µM]
COc1ccc(C2C(C(C)=O)=C(O)C(=O)N2c2nc3ccccc3s2)cc1OC (centres undefined)	–	–	45µM	–	–	–
O=c1[nH]c(COc2ccccc2)nc2ccccc12	–	–	–	–	–	–
COCc1c(Br)c(C)nc(OCC(=O)N/N=C/c2ccco2)c1C#N	–	18µM	–	–	?	–
COc1cccc2cc(CC(=O)c3ccc(C(C)C)cc3)c(=O)oc12	·	·	–	·	·	·
CCCCCCCCN1C(=O)[C@H](CC(=O)NCc2cccs2)C[C@@]2(C(=O)OC)CC(C)(C)CC=C12	·	·	–	–	·	·
Cc1ccc(CN2CCCCCCNC(=O)[C@@H]3CCC[C@@H]32)s1	·	·	–	·	·	·
CC(C)C(=O)N1N=C(c2ccc(NS(C)(=O)=O)cc2)CC1c1ccc(F)cc1 (centres undefined)	·	·	–	·	·	·
CSC1=N/C(=C\c2cccs2)C(=O)S1	·	·	–	·	·	·
Cc1ccc(C)n1-c1c(C(=O)NCCN2CCCCC2)sc2ncccc12	·	·	–	·	·	·
Cc1ccc(NS(=O)(=O)c2cc([N+](=O)[O-])ccc2NN)c(C)c1	·	·	40µM	·	·	·
COCc1cc(O)c(O)c(O)c1-c1c(COC)cc(O)c(O)c1O	·	·	·	·	2.8µM	0.21µM
Cc1ccc(C(=O)Nc2ccccc2)cc1NC(=O)CC(C)(C)CC(=O)O	·	·	–	·	·	·
O=C(COc1ccc(Br)cc1)NC(=S)Nc1ccccc1N1CCOCC1	–	–	?	–	–	–
Cc1ccc(NC(=O)CSCC(=O)Nc2ncc3c(n2)CC(c2ccco2)CC3=O)cc1 (centres undefined)	?	?	–	·	28.2µM	?
O=C(O)c1cc(N(Cc2ccccc2O)Cc2cc(O)ccc2O)ccc1O	·	·	?	·	·	11µM
CCn1cc2nc(SCC(=O)Nc3ccc(C)cc3)n(Cc3ccc(C)cc3)c(=O)c2n1	?	?	–	·	–	–
CCOc1ccc2[nH]c3c(NCCN(C)C)ncnc3c2c1	·	56µM	–	·	·	·
CCCCCCCNC1=CC(=O)CC(c2ccco2)C1 (centres undefined)	–	11µM	?	·	?	–
O=C(Cn1nnc(-c2cccs2)n1)NCc1ccco1	–	–	–	–	–	–
COc1ccc(-c2nc(=S)[nH][nH]2)cc1	–	–	?	?	–	–
CC(=O)c1ccc(C(=O)O)s1	·	·	16µM	·	·	·
SMILES	POLH inh	Pol beta inh	12-LOX inh	PI5P4K alpha inh	Pol iota inh	Pol kappa inh
CCOc1cc(/C=C2\N=C(SCC)SC2=O)cc([N+](=O)[O-])c1OC(C)=O	45µM	16µM	?	-68	?	?
Cc1ccc(S(=O)(=O)Nc2ccc3cc([N+](=O)[O-])ccc3c2[N+](=O)[O-])cc1	79µM	·	22µM	–	?	–
CN(CC(=O)Nc1ccccc1C(F)(F)F)C(=O)CCc1nc2sc3c(c2c(=O)[nH]1)CCCC3	45µM	?	–	–	?	–
Cc1cccc(NC(=O)c2cc(-c3ccncc3)nc3ccccc23)c1	·	·	–	·	·	·
COc1ccc(C(=O)N2CCCC(c3nc(-c4ccccc4)no3)CCNC(=O)CC2)c(OC)n1 (centres undefined)	·	·	–	·	·	·
COc1ccccc1Cc1c(C(C)(C)C)nc2c3ccccc3ccn12	·	·	28µM	–	·	·
O=S(=O)(NCC1CC1)c1ccc2ccccc2c1	·	·	–	·	·	·
O=C(NCc1ccccc1Cl)c1cnc2ccccc2n1	–	–	–	–	–	–
CSC1CCCCC1(O)CSc1nc2c(cc1C#N)CCCC2 (centres undefined)	–	–	7.1µM	·	–	–
CCc1nnc(N/N=C/c2ccc(N3CCC(C)CC3)c([N+](=O)[O-])c2)n1N	–	–	?	–	8.9µM	–
Cc1ccc(C(=O)O)cc1NC(=O)c1nsc2ccccc12	·	79µM	?	·	?	–
CN1CCCN(C(=O)c2cc3cc(Br)ccc3oc2=O)CC1	·	·	–	·	·	·
O=C(NC1CCCCC1)N1CCNCC1	–	–	–	–	–	–
NC(=S)N/N=C/c1ccc(-c2cc(Cl)ccc2Cl)o1	–	–	22µM	·	–	–
Cc1ccc(NC(=S)NCc2ccc3c(c2)cc(C)n3C)c(C)c1	–	–	35.5µM	–	–	–
